Screening results deposited in PubChem by National Center for Advancing Translational Sciences (NCATS).
Compounds with a hit are over-represented: about 12% of the library has one in this group of screens.
JMJD2A Tudor inh: qHTS Assay for Inhibitors of JMJD2A-Tudor Domain; Lysine-specific demethylase 4A (Homo sapiens), O75164; AlphaScreen JMJD2A-Tudor / H3K4me3 peptide binding; Potency, µM (titrated, usually from 114 µM), most hits filed as inhibitors; 390,000 compounds, 4.4% hits; AID 504339, 2011; further: nearly all actives have a fitted effect of over 50% in size
PLK1 PBD block: qHTS for Inhibitors of PLK1-PDB (polo-like kinase 1 - polo-box domain): Primary Screen | Serine/threonine-protein kinase PLK1 (Homo sapiens), P53350 | Plk1 PBD binding of FITC phosphopeptide, fluorescence polarization | Potency, µM, most hits filed as inhibitors | 360,000 compounds, 2.8% hits; further: series mostly up to about 57 µM; nearly all actives have a fitted effect of over 65% in size
HP1b chromo inh: HTS for Inhibitors of HP1-beta Chromodomain Interactions with Methylated Histone Tails; Chromobox protein homolog 1 (Homo sapiens), P83916; AlphaScreen HP1-beta / biotin-H3K9me3 peptide binding; Potency, µM (highest dose often 114 µM), hits mostly inhibitors; 390,000 compounds, 0.56% hits; AID 540317, 2011; further: nearly all actives have a fitted effect of over 70% in size
Target sequence (P83916 whole entry, looked up): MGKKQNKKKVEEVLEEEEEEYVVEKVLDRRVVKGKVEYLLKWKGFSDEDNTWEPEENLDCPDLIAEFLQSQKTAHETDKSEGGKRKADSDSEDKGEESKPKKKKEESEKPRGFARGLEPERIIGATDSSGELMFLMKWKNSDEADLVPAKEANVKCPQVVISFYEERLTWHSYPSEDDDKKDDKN
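HP1-beta protein (50 nM final) preincubated 30 min at room temperature with biotinylated H3(1-18)K9me3 peptide (50 nM) in PBS pH 7.4, 0.01% Tween-20, then compound added for 30 min. AlphaScreen streptavidin donor/nickel chelate acceptor beads (10 ug/mL final), 30 min dark, luminescence read.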
G9a block: qHTS Assay for Inhibitors of Histone Lysine Methyltransferase G9a; Histone-lysine N-methyltransferase EHMT2 (Homo sapiens), Q96KQ7; G9a H3K9 monomethylation, AlphaScreen, 2 h; Potency, µM (highest dose often 102 µM), usual class: inhibitors; 350,000 compounds, 8.8% hits; further: nearly all actives have a fitted effect of over 75% in size
Target sequence (Q96KQ7 913-1193 limits assumed): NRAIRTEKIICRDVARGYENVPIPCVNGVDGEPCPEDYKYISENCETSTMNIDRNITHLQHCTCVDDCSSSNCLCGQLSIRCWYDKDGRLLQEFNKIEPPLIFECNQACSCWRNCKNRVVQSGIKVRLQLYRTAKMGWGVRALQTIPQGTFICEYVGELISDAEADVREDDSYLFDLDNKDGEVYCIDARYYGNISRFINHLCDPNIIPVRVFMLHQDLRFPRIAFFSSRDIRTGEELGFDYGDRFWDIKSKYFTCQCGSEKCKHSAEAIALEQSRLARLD
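G9a (20 nM) preincubated 15 min RT with compounds, then 500 nM biotinylated H3K9 peptide and 20 uM SAM added; 2 h RT reaction. Monomethyl-H3K9 product detected by AlphaScreen with anti-H3K9me1 antibody, streptavidin donor and anti-rabbit IgG acceptor beads.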
Sfp PPTase inh: qHTS Assay for Inhibitors of Bacillus subtilis Sfp phosphopantetheinyl transferase (PPTase) | 4'-phosphopantetheinyl transferase ffp (Bacillus subtilis), Q9F4F7 | Biochemical Sfp PPTase activity, qHTS | Potency, µM, hits mostly inhibitors | 310,000 compounds, 3.5% hits | AID 1490, 2009;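 further: the enzyme is Sfp with the accession as filed and its product quenches rhodamine fluorescence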
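Reaction rates are the 30-min fluorescence difference (ex 525, em 598 nm) in wells containing 15 nM Sfp, 5 uM rhodamine-CoA and 12.5 uM BHQ-2-YbbR at pH 7.6 with 10 mM MgCl2.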
BAZ2B block: qHTS Assay for Inhibitors of BAZ2B | AlphaScreen BAZ2B-H3K14Ac peptide displacement | Potency, µM (top dose mostly 114 µM), usual class: inhibitors | Bromodomain adjacent to zinc finger domain protein 2B (Homo sapiens), Q9UIF8 | AID 504333, 2011 | 360,000 compounds, 4.4% hits; further: nearly all actives have a fitted effect of over 60% in size
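AlphaScreen displacement of biotin-H3(5-23)K14Ac peptide (50 nM final) from BAZ2B (50 nM final) in PBS pH 7.4, 0.01% Tween-20; complex preformed 30 min RT, then compounds (top 110 uM) 30 min RT, beads 20 min dark.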
Of the large screens only hits and unclear results are named; the others gave an inactive call. The call rests on the fitted dose curve; in most records, active means well fitted curve in the direction sought with a large enough effect; inconclusive means small, poorly fitted or top-dose-only effect, or another doubt; inactive means no such curve, though single readings can be large; an effect the other way counts as inactive or inconclusive.

NC(=O)CSc1nc2ccc(NC(=O)COc3ccccc3)cc2s1	none (no result: PLK1 PBD block, Sfp PPTase inh)
COCCCn1cnc2c(c1=O)c1nc3ccccc3nc1n2-c1ccc(C)cc1	none
Cc1ccc(-c2nnn(CC(=O)N(c3cccc(F)c3)C(C(=O)NC(C)(C)C)c3ccco3)n2)o1 (centres undefined)	G9a block 50µM
Cc1cc(=O)c(C(=O)O)cn1-c1ccc(C(C)C)cc1	G9a block 45µM, BAZ2B block inconclusive
O=C(Cn1cnc2ccccc21)N/N=C/c1cccnc1	none
CN(C)CCCN(C(=O)c1cccs1)c1nc2cc3c(cc2s1)OCO3	G9a block inconclusive
COc1ccc(CNC(=O)CN(C)c2nn3c(=O)cc(C)nc3s2)cc1	none (no result: PLK1 PBD block, Sfp PPTase inh)
CCCCn1c(N)c(N(CCC(C)C)C(=O)CSc2nncn2-c2ccccc2)c(=O)[nH]c1=O	G9a block 7.94µM, BAZ2B block inconclusive (no result: Sfp PPTase inh)
O=C(Cn1c(SCc2ccccc2F)nc2cccnc21)Nc1ccc(F)c(Cl)c1	G9a block inconclusive (no result: PLK1 PBD block, Sfp PPTase inh)
CCC(C(=O)Nc1ccc(C)c(Cl)c1)n1c(=O)c(-c2ccccc2NC(C)=O)nc2ccccc21 (centres undefined)	none (no result: PLK1 PBD block, Sfp PPTase inh)
S=C=Nc1cccc(NC(=S)NCCCCNC(=S)Nc2cccc(N=C=S)c2)c1	none (no result: JMJD2A Tudor inh, PLK1 PBD block, HP1b chromo inh, G9a block, BAZ2B block)
CN(C)c1cccc(C(=O)OCC(=O)NCc2ccco2)c1	none
CN(C)c1ccc(N=C/C=C2/N(C)c3ccccc3C2(C)C)cc1	JMJD2A Tudor inh 39.8µM, HP1b chromo inh inconclusive, G9a block 7.08µM, BAZ2B block 20µM
O=C(Nc1ncccn1)c1ccc(C(F)(F)F)cc1	none
Clc1ccc(-c2nnc3sc(-c4ccc(Br)o4)nn23)c(Cl)c1	none
CCOC(=O)c1cc(S(=O)(=O)NC2CCN(C(=O)OCC)CC2)cn1C	G9a block 50µM
CN1CCc2c(sc3c2c(=O)n(-c2ccccc2)c2n[nH]c(=S)n32)C1	JMJD2A Tudor inh 40µM, G9a block 5µM, Sfp PPTase inh 40µM
O=C(Nc1ccccc1C(=O)N1CCCCC1)c1ccc(Cl)cc1Cl	none
CN(Cc1ccccc1)C(=O)[C@H]1CCC(=O)N1Cc1ccco1	G9a block 45µM, Sfp PPTase inh inconclusive
COc1ccc(C2(C(=O)Nc3ccc(S(=O)(=O)Nc4nc(C)cc(C)n4)cc3)CCCC2)cc1OC	G9a block 50µM
O=C1CC(N2CCSCC2)C(=O)N1c1cccc(Cl)c1 (centres undefined)	none
O=C(Cc1cccs1)NNC(=S)NCc1ccc(Cl)cc1	none (no result: G9a block)
O=C(c1ccc(Br)cc1)c1cc2ccc(O)cc2oc1=O	JMJD2A Tudor inh inconclusive, PLK1 PBD block 11µM, G9a block 71µM, Sfp PPTase inh inconclusive
CC(C)NC(=O)C1CCN(c2nc3ccccc3nc2C(F)(F)F)CC1	none (no result: PLK1 PBD block, Sfp PPTase inh)
CCSc1nc2sc3c(c2c2[n+]1CC(CBr)O2)CCCC3 (centres undefined)	JMJD2A Tudor inh 56µM, G9a block 25µM, Sfp PPTase inh 50µM, BAZ2B block 56µM
COc1ccc(-n2sc3c(c2=S)-c2cc(OC)ccc2NC3(C)C)cc1	JMJD2A Tudor inh 3.2µM, PLK1 PBD block 24µM, HP1b chromo inh 10µM, G9a block 10µM, Sfp PPTase inh inconclusive, BAZ2B block 11µM
CN1C(=O)/C(=C\c2ccco2)N=C1c1ccc(Cl)cc1Cl	HP1b chromo inh inconclusive, BAZ2B block inconclusive (no result: G9a block)
O=C(NNS(=O)(=O)c1ccccc1[N+](=O)[O-])c1cccnc1	PLK1 PBD block 27µM, BAZ2B block inconclusive (no result: G9a block)
O=C(C1CCCCC1)N1CCN(c2ccccc2F)CC1	none
O=C(NCc1n[nH]c(=S)n1-c1ccc(Br)cc1)c1ccc(S(=O)(=O)N2CCCCC2)cc1	G9a block 7.9µM
CSc1ccc(-c2nnn(CC(=O)Nc3sc4c(c3C#N)CCC(C(C)(C)C)C4)n2)cc1 (centres undefined)	none (no result: PLK1 PBD block, Sfp PPTase inh)
